Assay results from PubChem BioAssay AID504329 (Southern Research Specialized Biocontainment Screening …, 2011).
“And” between values parts separate entries of the source, which are not always exact repeats. Equal entries are not always repeated. Screen size: about 340,000 compounds; about 1,000 (0.29%) were called active. A selection follows. Entries with a potency or affinity are not part of this list. Unmarked numbers belong to inactive results. Cut-off read from the data, not from the text of the source: inconclusive = inhibition above about 27% without an active follow-up result; inactive = below that.

Experiment: H1N1 influenza NS1A inhibitors, functional cell based assay (AID 504329)
Conditions: percent inhibition, at 12.5 µM, active compounds read high

Row | SMILES | inhibition
1 | c1ccc(Nc2ccccc2)cc1 | -1.53%
2 | c1ccc(Nc2ccc(Nc3ccccc3)cc2)cc1 | 26.8%
3 | CC(C)c1nc(SCC(=O)N2CCCCCC2)c2c(=O)n(C)c(=O)n(C)c2n1 | -2.22%
4 | COc1ccc(C(CCNCc2ccc(OC(C)C)cc2)c2ccccc2OC)cc1 (stereo not drawn) | 3.25%
5 | COc1ccc(CNCCC(c2ccc(OC(C)C)cc2)c2ccccc2OC)cc1 (stereo not drawn) | 13.4%
6 | COc1ccc(C(CCNCc2ccc(N(C)C)cc2)c2ccccc2)cc1 (stereo not drawn) | 25.2%
7 | COc1ccccc1C(CCNCc1ccccc1)c1ccc(OC(C)C)cc1 (stereo not drawn) | 11.1%
8 | COc1ccc(CNCCC(c2ccc(OC(C)C)cc2)C(C)C)cc1OC (stereo not drawn) | 5.92%
9 | COc1ccc(CNCCC(c2ccc(OC)cc2)c2ccccc2OC)cc1 (stereo not drawn) | -0.73%
10 | O=C(CCc1c[nH]c2ccccc12)NCc1cccc(Cl)c1 | 15.9%
11 | Cc1cc(=O)oc2cc(OCC(=O)Nc3c(C)n(C)n(-c4ccccc4)c3=O)c(Cl)cc12 | -7.09%
12 | Cc1cc(=O)oc2cc(OCC(=O)N(C)C3CCS(=O)(=O)C3)c(Cl)cc12 (stereo not drawn) | -3.85%
13 | CN(C)/C=C1/C(=O)NC(=O)N(CCNc2ncc(C(F)(F)F)cc2Cl)C1=O | -1.37%
14 | CN(C)C(=O)CCc1ccc2c3c([nH]c2c1)[C@]1(C)[C@@H](C(=O)N2CCCCC2)C[C@H](CC(=O)NCCN2CCOCC2)C(=O)N1CC3 | 8.89%
15 | S=C(NCc1cccs1)NCC1CCCO1 (stereo not drawn) | -5.35%
16 | Cc1ccc(S(=O)(=O)N(C)CCCC(=O)Nc2cccc3ccccc23)cc1 | 2.47%
17 | Cc1ccc(S(=O)(=O)N(C)CCCC(=O)Nc2ccc(C)cc2C)cc1 | -2.08%
18 | Cc1ccc(N=Nc2ccc(O)c3ncccc23)cc1C | -4.94%
19 | Cc1ccc(N=Nc2ccc(O)c3ncccc23)cc1 | -1.47%
20 | Cc1ccccc1N=Nc1ccc(O)c2ncccc12 | 11.8%

Row | SMILES | inhibition
21 | Oc1ccc(N=Nc2ccccc2C(F)(F)F)c2cccnc12 | 18.7%
22 | CCOc1ccc(NC(=O)CN(C)C(=O)CSCc2c(C)noc2C)cc1OCC | -3.36%
23 | COc1ccc(CC(=O)NNC2=Nc3cccc4cccc2c34)cc1OC | -25.3%
24 | O=C1c2ccccc2C(=O)N1CCc1nc2ccccc2c(=O)n1Cc1ccco1 | -1.09%
25 | O=C(Cc1ccc(N(CCCl)CCCl)cc1)NC(Cc1ccc(Cl)cc1)C(=O)O (stereo not drawn) | -4.27%
26 | CC(C(=O)NCC1(c2ccccc2)CCOCC1)N1CCOCC1 (stereo not drawn) | -3.8%
27 | CCCCCCN1C=C/C(=C\C=C(C#N)C#N)c2ccccc21 | 18.4%
28 | C=CCN1C=CC(=CC=C(C#N)C#N)C=C1 | 4.22%
29 | CCN(CC)C(=O)c1nn(Cc2ccccc2)c(=O)c2ccccc12 | -5.91%
30 | Cc1cc(C(=S)N2CCOCC2)c(C)n1-c1ccc(F)cc1 | 1.72%
31 | Cc1ccc(-n2c(C)cc(C(=S)N3CCOCC3)c2C)cc1C | 12.2%
32 | O=C(NC1(c2ccccc2)CC1)C1CCC(=O)N(Cc2ccc(Cl)cc2)C1 (stereo not drawn) | 8.58%
33 | CC1CCC/C(=N/Nc2ccc([N+](=O)[O-])cc2[N+](=O)[O-])C1 (stereo not drawn) | 10.6%
34 | CC1C/C(=N\Nc2ccc(S(N)(=O)=O)cc2[N+](=O)[O-])CC(C)(C)C1 (stereo not drawn) | 8.9%
35 | O=[N+]([O-])c1ccc(N/N=C2\CC3CC=CC23)cc1 (stereo not drawn) | -1.23%
36 | O=[N+]([O-])c1ccccc1N/N=C1\CC2CC=CC12 (stereo not drawn) | 21.6%
37 | O=C(CN1CCN(S(=O)(=O)c2ccc(Br)cc2)CC1)N/N=C/c1cc([N+](=O)[O-])ccc1Cl | -0.7%
38 | O=C(Oc1cccc(F)c1)c1ccc2c(=O)n3c(nc2c1)CCC3 | 3.05%
39 | N#CCO/N=C/C(=O)Nc1ccc(F)cc1F | -11.8%
40 | CCOC(=O)C1=C(C)Nc2ncnn2C1c1ccc(N(C)C)cc1 (stereo not drawn) | 6.88% and -12.7%

Row | SMILES | inhibition
41 | O=C(O)c1ccc(Nc2nc(-c3ccccc3)nc3ccccc23)cc1 | -15.2%
42 | Cc1ccc2nc(-c3ccc(NC(=O)COC(=O)c4ccco4)cc3)sc2c1 | -4.32%
43 | COc1ccc(N(CC(=O)NC2CCCCC2)S(=O)(=O)c2cccnc2)cc1 | -1.53%
44 | CC(C)n1cnnc1SCC(=O)NC(=O)c1ccccc1 | -13.7%
45 | O=C(CSc1nc(=O)n(CCCN2CCOCC2)c2c1CCC2)Nc1ccc(F)cc1F | 0.02%
46 | CCOC(=O)c1cnc(Cc2ccccc2)[nH]c1=O | -2.72%
47 | CCOC(=O)c1cnc(N2CCN(c3ccccc3)CC2)[nH]c1=O | -0.51%
48 | O=C(c1cccc(N2C(=O)C3C4C=CC(C4)C3C2=O)c1)N1CCN(c2ccc(F)cc2)CC1 (stereo not drawn) | -2.51%
49 | COC(=O)c1ccc(NC(=S)N2CCC(C(N)=O)CC2)cc1 | -11.5%
50 | O=C(O)c1ccccc1C(=O)O | 3.33%
51 | O=C(O)c1ccccc1P(=O)(c1ccccc1)c1ccccc1 | 7.4%
52 | O=C(NCc1ccco1)/C(=C/c1ccc([N+](=O)[O-])cc1)NC(=O)c1ccco1 | -2.93%
53 | Cc1ccc(CN2CCN(Cc3cn(C(C)C)c4ccccc34)CC2CCO)o1 (stereo not drawn) | 14.6%
54 | Cc1sc2nc(SCC(=O)Nc3cccc(C(=O)O)c3)[nH]c(=O)c2c1C | -8.26%
55 | CCOC(=O)C1CCN(C(=O)CCNS(=O)(=O)c2cc(Br)cnc2N)CC1 | -2.4%
56 | CCOC(=O)C1=C(C)N=c2s/c(=C/c3cccc([N+](=O)[O-])c3O)c(=O)n2C1c1cc(OC)c(OC)c(OC)c1 (stereo not drawn) | 20.1%
57 | CCOC(=O)C1=C(C)N=c2s/c(=C/c3cccc([N+](=O)[O-])c3O)c(=O)n2C1c1ccc(OC)cc1OC (stereo not drawn) | 22.2%
58 | CCc1ccc(C(=O)C(C)OC(=O)CNS(=O)(=O)c2ccc(C)cc2)cc1 (stereo not drawn) | -0.69%
